Largest response in the series, negative = inhibition and Potency data for 93 compounds are collected here from PubChem BioAssay AID1490 (National Center for Advancing Translational Sciences (NCATS), 2009).

Where “and” joins values, the source holds several entries; their conditions need not be identical. Identical values can stand only once. Out of some 310,000 compounds screened, about 11,000 (3.5%) were called active. Not shown: some 4% with an inconclusive outcome. Many of the other results were omitted from the sample, so actives are more common in it than they were. A number with no mark means an inactive call. Calls follow the shape of the dose curve; as a rule, active = well fitted inhibition curve with a large enough effect; inconclusive = small, poorly fitted or top-dose-only effect, or another doubt; inactive = no such curve, though single readings can be large or run the other way.
Potency is read from the fitted curve at half-maximal effect.

This test deals with 4'-phosphopantetheinyl transferase ffp (Bacillus subtilis) (UniProt Q9F4F7). The test is described as follows: qHTS Assay for Inhibitors of Bacillus subtilis Sfp phosphopantetheinyl transferase (PPTase).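 Also: the enzyme is Sfp with the accession as filed and its product quenches rhodamine fluorescence.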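 As to Largest response in the series, negative = inhibition: 0% = enzyme reaction without inhibitor and -100% = no enzyme wells.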 As to conditions: Biochemical Sfp PPTase activity. The essentials:
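Fluorescence-quenching assay: 15 nM Sfp-PPTase preincubated 15 min at room temperature with compound, then 5 uM rhodamine-CoA and 12.5 uM BHQ-2-labelled YbbR peptide added. Fluorescence (ex 525/em 598 nm) read at start and after 30 min; difference gives rate.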
On the technique in general: Quantitative high-throughput screening tests each substance at several concentrations.
On to `CC1(C)SC2c3ccccc3C(=O)N2[C@@H]1C(=O)NCc1ccco1` (stereo partly drawn), for which the largest response in the series, negative = inhibition was -10.3%. On the same count and under the same terms, with `O=C(C1CCCO1)N1CCN(S(=O)(=O)c2ccc(Br)cc2)CC1` (stereo not drawn) the figure was -3.46%. Turning to `COc1ccc(NS(=O)(=O)c2cc3c(cc2C)N(C(C)=O)CCO3)cc1`, the largest response in the series, negative = inhibition was 15.7%. Still for that read-out and setting: with `CCOC(=O)c1ccc(N2C(=O)CC(N(C)Cc3ccccc3)C2=O)cc1` (stereo not drawn) the figure was 16.2%. As to `C/C(=N\Nc1ncc(Cl)cc1Cl)c1cccs1`, the Potency was 39.8 µM (active).

Consider `N#Cc1c(-c2ccccc2)cc(-c2ccccc2)nc1SCC(=O)O`, for which the Potency was 35.5 µM (active). `O=C(CCCN1C(=O)/C(=C\c2ccccc2)SC1=S)Nc1ccccc1O`: the largest response in the series, negative = inhibition was 17.9%. `CC1CCN(C(=S)c2cccc(O)c2)CC1`: the Potency was 25.1 µM (active). With `CCN(CC)c1ccc(/C=N/Nc2nc(C)cc(=O)[nH]2)cc1`, the largest response in the series, negative = inhibition is -16.8%. As to `Oc1c(C(c2ccccn2)N2CCOCC2)ccc2cccnc12` (stereo not drawn), the Potency is 35.5 µM (active). Take `O=C(Oc1ccc(Br)cc1C(=S)N1CCOCC1)c1cccc([N+](=O)[O-])c1`: the Potency is 50.1 µM (active). Turning to `Cc1cc(C)c2nc(-c3ccco3)cc(C(=O)O)c2c1`, the Potency was 20 µM (active). As for `COc1cc2c(cc1OC)[C@@H](Cc1cc(OC)c(OC)c(OC)c1)[N+](C)(CCCOC(=O)CC/C=C/CCC(=O)OCCC[N+]1(C)CCc3cc(OC)c(OC)cc3[C@H]1Cc1cc(OC)c(OC)c(OC)c1)CC2` (stereo partly drawn), the largest response in the series, negative = inhibition was -3.12%. Still for that read-out and setting: the same measure for `Cn1c(SCC(=O)N2CCCc3ccccc32)nc2ccccc2c1=O`: 0.535%. The same measure, in the same setting: the same measure for `C=C1CCN(C(CC(C)C)C(=O)N2CCOCC2)S(=O)(=O)c2ccccc21` (stereo not drawn): -9.91%; for `Cc1occc1C(=O)NC1CCCN(Cc2ccc(CC(C)C)cc2)C1` (stereo not drawn): 10%. With `Cc1cc(Cl)ccc1OCCCC(=O)Nc1cccc(-n2cnnn2)c1`, the largest response in the series, negative = inhibition is 1.31%. In the case of `O=C(CSc1ncn[nH]1)Nc1ccnc2ccccc12`, the largest response in the series, negative = inhibition was 12.4%. Turning to `COc1ccc(C(C)C)cc1S(=O)(=O)Nc1ncn[nH]1`, the largest response in the series, negative = inhibition was 16.1%.

With `COCCOC(=O)c1sc(=S)n(CCOC)c1N`, the Potency is 25.1 µM (active). Take `N#Cc1ccccc1CN1C(=O)S/C(=C/c2cccn2-c2cccc(C(=O)O)c2)C1=O`: the largest response in the series, negative = inhibition was -18.1%. Turning to `CC(=O)N1CCN(C(=O)C2(NC(=O)Nc3ccc(C)cc3)CCCCC2)CC1`, the largest response in the series, negative = inhibition is 14.1%.

In the case of `COc1ccc2[nH]c(C(=O)N3CCN(C)CC3)c(C)c2c1`, the largest response in the series, negative = inhibition is 10.8%. Same read-out and setting: the same measure for `C[C@H](NC(=O)C1CC(=O)N(c2ccc3c(c2)OCO3)C1)C(=O)NCc1ccco1` (stereo partly drawn): 4.65%; for `O=C(Oc1ccccc1Cl)c1ccc(N2CCOCC2)c([N+](=O)[O-])c1`: -20.5%. Turning to `C[n+]1ccc(/C=C/c2c[nH]c3ccccc23)cc1`, the Potency is 56.2 µM (active). On to `CC1CCN(C2=NC(=O)/C(=C/c3ccc(O)cc3)S2)CC1`, for which the largest response in the series, negative = inhibition is 14%. With `Cc1nonc1C1CCCN1C(=O)c1cc(COc2cccc(C(F)(F)F)c2)on1` (stereo not drawn), the largest response in the series, negative = inhibition is 14.2%. In the case of `C/C(=N\NC(=O)c1cc(-c2ccc(O)cc2)nc2ccccc12)c1cccnc1`, the largest response in the series, negative = inhibition is 0.726%. In the case of `C[C@@H]1O[C@@H](OC[C@H]2O[C@@H](Oc3cc(O)c4c(c3)O[C@H](c3ccc(O)c(O)c3)CC4=O)[C@H](O)[C@@H](O)[C@@H]2O)[C@H](O)[C@H](O)[C@H]1O`, the largest response in the series, negative = inhibition was 2.86%. Regarding `CCOc1cccc(/C=N/NC(=S)NCCN2CCOCC2)c1O`, the largest response in the series, negative = inhibition is 9.81%. The same measure, in the same setting: with `COC(=O)c1ccc(COc2ccc(/C=C/C(=O)c3ccc(OC)c(CSCC(=O)O)c3)cc2OC)cc1` the figure was -20.4%; with `Cc1cccc(OCC(=O)NCCNC(=O)c2cccnc2)c1`, 3.63%; with `O=c1c([N+](=O)[O-])cc(C(F)(F)F)cn1Cc1cccc(Cl)c1`, 3.19%.

As for `Cc1cccn2cc(-c3cccc(S(=O)(=O)N4CCCCC4)c3)nc12`, the largest response in the series, negative = inhibition is -2.13%.

As to `NS(=O)(=O)c1cccc(NC(=O)CN2CCCc3ccccc32)c1`, the largest response in the series, negative = inhibition was 17%.

Regarding `COC(=O)C(C(=O)OC)C1c2ccccc2C=C(C2CC2)N1C(=O)OC` (stereo not drawn), the largest response in the series, negative = inhibition was 22.5% and 27.4%. The same measure, in the same setting: the same measure for `NCCCNCCCCN(CCCN)/[N+]([O-])=N/O`: -7.71%. As for `C=CCOC(=O)C1=C(C)NC(C)=C(C(=O)OCC=C)C1c1cccs1`, the largest response in the series, negative = inhibition is 24.6%. With `Cc1cccc(NC(=O)NC(=S)NC(=O)c2ccccc2)c1`, the largest response in the series, negative = inhibition is 18.4%. As to `c1coc(-c2nc3nc4ccccc4n3nc2-c2ccco2)c1`, the Potency is 39.8 µM (active).

Regarding `CC(=O)N(C1=C(Cl)C(=O)c2ccccc2C1=O)c1ccc(C(=O)O)cc1`, the Potency is 1 µM (active). Consider `COc1ccc(C(=O)OCC(=O)Nc2cccc(C(C)=O)c2)cc1OC`, for which the largest response in the series, negative = inhibition was 11.4%. The same measure, in the same setting: with `CC(=O)NC(C)c1nc2ccccc2n1Cc1ccccc1F` (stereo not drawn) the figure was 11%; with `S=c1ccc2ccccc2[nH]1`, -21.1%. For `COc1ccccc1-n1c(=S)[nH]c2c(sc(=S)n2-c2ccc(C)cc2C)c1=O`, the Potency is 50.1 µM (active). On to `COc1cccc(CNS(=O)(=O)c2ccc3c(c2)CC(C)N3C(=O)C2CCC2)c1` (stereo not drawn), for which the largest response in the series, negative = inhibition is 20.3%. For `COc1cc(NC(=S)N2CCCC(C)C2)c(OC)cc1Cl` (stereo not drawn), the Potency was 14.1 µM (active). For `CCOC(=O)c1c(C)nn(-c2ncccc2NC(=O)CCC(=O)O)c1C`, the Potency was 89.1 µM (active).

In the case of `CC(CN1CCOCC1)OC(=O)c1ccc(C(C)(C)C)cc1` (stereo not drawn), the largest response in the series, negative = inhibition was -0.906%. Same read-out and setting: the same measure for `Cn1c(CCN2CCCC2)nc2cc(NS(=O)(=O)c3ccccc3)ccc21`: 1.01%. As for `O=C(O)CC1=C(Nc2ccccc2)C(=O)N(c2ccccc2)C1c1ccc(Cl)cc1` (stereo not drawn), the largest response in the series, negative = inhibition was 18.5%. On the same count and under the same terms, the same measure for `CNc1ccc(NC(C)=O)cc1[N+](=O)[O-]`: 18.8%.

Consider `CCn1c2ccccc2c2cc(NC(=O)Nc3ccc([N+](=O)[O-])cc3C)ccc21`, for which the Potency is 56.2 µM (active).

As for `COCCNC(=O)Nc1ccc2nc(-c3ccco3)c(-c3ccco3)nc2c1`, the Potency was 4.47 µM (active). For `O=C(CN1CCN(c2cccc(Cl)c2)CC1)Nc1ccc(S(=O)(=O)N2CCOCC2)cc1`, the largest response in the series, negative = inhibition is 13%. With `O=C(NC(=S)Nc1ccccc1N1CCCCC1)c1ccc(F)cc1`, the largest response in the series, negative = inhibition is 5.51%.

Turning to `COc1ccc(C(=O)CSc2nnc(COc3ccccc3)n2Cc2ccco2)cc1`, the largest response in the series, negative = inhibition is -23.6%. With `Cc1ccc(CS(=O)Cc2ccc(C(=O)N3CCOCC3)o2)cc1` (stereo not drawn), the largest response in the series, negative = inhibition was 9.75%. Regarding `COCCNC(=S)N(CCc1c(C)[nH]c2ccc(C)cc12)Cc1cccnc1`, the largest response in the series, negative = inhibition was 5.81%.

As to `COC(=O)C1(C)C=CC2(CCCCC2)N1C(C)=O` (stereo not drawn), the largest response in the series, negative = inhibition was -0.895%.

Turning to `Cc1ccccc1NC(=O)CCOc1ccccc1`, the largest response in the series, negative = inhibition is 2%. For `CCn1c(SCC(=O)Nc2nccs2)nnc1-c1ccncc1`, the largest response in the series, negative = inhibition is 2.26%. On the same count and under the same terms, the same measure for `Cc1ccc(S(=O)(=O)N2CCC(C(=O)NCC3CCCO3)CC2)cc1` (stereo not drawn): 21.8%; for `COc1ccc(CNC(=O)CN(C(=O)c2csnn2)c2cnc3ccccc3c2)cc1`: 15.4%. Still for that read-out and setting: with `COc1ccc(C)cc1NC(=O)CNCc1cccs1` the figure was -7.78%. Consider `CCCCS(=O)(=O)N1C2=NC(C(=O)OC)=C(C(=O)OC)[C@@H]3N(Cc4ccccc4)c4ccccc4[C@]23C[C@H]1C(=O)OC`, for which the largest response in the series, negative = inhibition is -16%. The same measure, in the same setting: the same measure for `Cc1ccc(S(=O)(=O)N(CC(O)CN2C(=O)NC(C)(C)C2=O)c2cccc([N+](=O)[O-])c2)cc1` (stereo not drawn): 5.58%. Consider `Cc1ccc(C(=O)Nc2cccc3ncccc23)cc1[N+](=O)[O-]`, for which the largest response in the series, negative = inhibition is 9.98%.

As to `O=C(NC1CCCC1)C(=O)c1c[nH]c2ccccc12`, the largest response in the series, negative = inhibition was 20.8%. Turning to `CC(C)c1ccc(NC(=S)NNc2ccc(Cl)c(C(=O)O)c2)cc1`, the largest response in the series, negative = inhibition is -24.2%. With `COc1cc(C2C(C(=O)c3ccco3)=C(O)C(=O)N2c2cc(C)on2)ccc1OCc1ccccc1` (stereo not drawn), the largest response in the series, negative = inhibition was 0.107%.

Consider `CC(=O)N1CC[n+]2c(-c3ccc([N+](=O)[O-])cc3)csc21`, for which the Potency was 5.62 µM (active). As for `Cc1ccc(S(=O)(=O)C(C#N)c2nc3ccccc3nc2N2CCCC2)cc1C` (stereo not drawn), the Potency was 50.1 µM (active). Consider `CCc1ccc2c(c1)C(c1ccc([N+](=O)[O-])cc1)=NNC(c1ccccc1)=N2`, for which the largest response in the series, negative = inhibition was -18%.

Turning to `O=C(Nc1ccccc1)/C(=C\c1ccco1)NC(=O)c1ccco1`, the Potency is 44.7 µM (active).

As to `O=P(O)(O)OC[C@H](O)CO`, the largest response in the series, negative = inhibition is 16.8%. Same read-out and setting: with `COC(=O)c1sc(N2CCN(Cc3ccccc3)CC2)nc1N` the figure was -0.821%. Same read-out and setting: the same measure for `CC(C)OC(=O)c1c(NC(=O)c2ccco2)sc2c1CCCC2`: 10.9%.

As to `CCOC(=O)c1c(NC(=S)Nc2ccccc2C)sc2c1CCC2`, the largest response in the series, negative = inhibition is -14.6%. Take `COc1cccc(NC(=O)C(=O)c2cn(CC(=O)N3CCOCC3)c3ccccc23)c1`: the largest response in the series, negative = inhibition was 11.1%. Still for that read-out and setting: the same measure for `CC(CCc1ccccc1)NC(=O)c1cnc(Cl)c(Cl)c1` (stereo not drawn): 8.93%. The same measure, in the same setting: the same measure for `Cc1ccc(S(=O)(=O)N2CCN(C(=O)N3CCOCC3)CC2)c(C)c1`: 12%. Same read-out and setting: with `Cc1ccc(-n2c(SCC(=O)NCCC3=CCCCC3)nc3n[nH]c(C)c3c2=N)cc1Cl` the figure was 14.5%; with `COc1ccc(C(=O)NCc2nnc(SCC(=O)NC3=NCCS3)n2C)cc1`, -3.34%; with `C[C@H]1Cc2c(COc3ccccc3)nc3c(c2CO1)CN(C(=O)Nc1cccc(C#N)c1)CC3`, 13.6%. For `Cc1nc2cc(C(F)(F)F)ccc2n1CCNc1nc(-c2cc(Cl)c(N)c(Cl)c2)cs1`, the largest response in the series, negative = inhibition is 9.07%. For `O=C(Nc1cc(C(F)(F)F)ccc1Cl)c1cc(C2CC2)on1`, the largest response in the series, negative = inhibition is 15.4%.

As for `Cc1cccc(N2CCN(C(=O)CCS(=O)(=O)c3ccc4c(c3)NC(=O)C(C)S4)CC2)c1C` (stereo not drawn), the largest response in the series, negative = inhibition was 10.9%.

For the compound `O=C(Nc1ccc(O)cc1)c1ccccc1O`, the largest response in the series, negative = inhibition was -1.36%. The same measure, in the same setting: the same measure for `C/C(=N/NC(=O)c1ccn(C)n1)c1ccncc1`: 5.8%; for `Cn1c(N)c(C(=O)COC(=O)c2cc(C(F)(F)F)nc3c(C(F)(F)F)cccc23)c(=O)n(C)c1=O`: 13.8%; for `CCOc1ccccc1NC(=S)NC(=O)CCc1ccccc1`: -1.83%.
